Hits are enriched below; roughly 19% of the tested compounds scored in any of these assays.
Shiga toxin inh – blocks Shiga toxin action in Vero cells; Vero cells, Shiga toxin protein synthesis inhibition reporter; inhibition, % at 38.7 µM; hit rate 9.2% among 290,000; AID 2315; in the data active = inhibition mostly above about 28%, no sharp cut-off; inactive = mostly below about 43%
Pf growth 48h – inhibits P. falciparum growth in the first generation, 48 h. Potency, µM (titrated, usually from 28.7 µM), usual class: inhibitors. AID 504832. hit rate 5.9% among 310,000. P. falciparum luciferase growth in erythrocytes, 48 h
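Firefly luciferase activity from engineered P. falciparum reports growth; inhibitors lower the luminescent signal. Cultures contained 2% hematocrit erythrocytes at 0.1% final parasitemia.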
Pf growth 96h – inhibits malaria parasite growth, 96 h; hit rate 6.9% among 320,000; Potency, µM (highest dose often 28.7 µM), hits mostly inhibitors; AID 504834; P. falciparum luciferase reporter growth, 96 h
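Erythrocytes infected with luciferase-expressing P. falciparum were dispensed at 2% hematocrit and 0.05% parasitemia (final), then incubated with compounds 96 hours at 37 C in 5% CO2. Luminescence after detection reagent addition reported growth.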
Lassa entry inh – Lassa virus entry inhibition; hit rate 1.2% among 300,000; Lassa virus pseudotype entry inhibition, cell reporter; Potency, µM (highest dose often 37.9 µM), usual class: inhibitors; AID 540256; calls by dose curve; tested in HEK293 cells; note: nearly all actives have a fitted effect of over 50% in size
Marburg entry inh – inhibitors of Marburg virus binding or cell entry; Marburg virus pseudotyped entry inhibition, cell reporter; Potency, µM (doses to about 37.8 µM), hits mostly inhibitors; hit rate 1.8% among 300,000; calls by dose curve; tested in HEK293 cells
Cycloheximide cs – counter-screen for Shiga toxin inhibitors: cycloheximide protein synthesis inhibition. max response, %. cell reporter, cycloheximide protein synthesis inhibition counterscreen. hit rate 12% among 300,000; in the data active = max response mostly above about 13%, no sharp cut-off; inactive = mostly below about 14%; note: read at 38.3 µM for the half of the compounds with a filed dose
Hits are given with their value. Unless noted, calls come from the whole dose curve; as a rule, active = well fitted inhibition curve with a large enough effect; inconclusive = small, poorly fitted or top-dose-only effect, or another doubt; inactive = no such curve, though single readings can be large or run the other way.

`CC(C)CSC1=NSC2=NC(=O)/C(=C\c3ccccc3)C(=N)N12` gave Shiga toxin inh 77, Pf growth 48h inactive, Pf growth 96h inconclusive, Lassa entry inh inconclusive, Marburg entry inh inactive and Cycloheximide cs 38.
COc1ccc(CCn2c(O)c(C=Nc3ccc(F)cc3)c(=O)[nH]c2=O)cc1OC was read as Shiga toxin inh inactive, Pf growth 48h inactive, Pf growth 96h inactive and Cycloheximide cs inactive.
O=C(c1ccc2c(c1)OCO2)[C@@H]1[C@@H]2C(=O)N(C3CCCCC3)C(=O)[C@@H]2C2c3ccccc3C=CN21 (stereo not given in full) was read as Shiga toxin inh inactive, Pf growth 48h 6.6µM, Pf growth 96h 4.7µM, Lassa entry inh inactive, Marburg entry inh inactive and Cycloheximide cs inactive.
COc1ccc(C)cc1NC(=O)CSc1nc(=O)[nH]c2c1CCCC2 was read as Lassa entry inh inactive.
For Cc1noc(/C=C/N(C)C)c1S(=O)(=O)N1CCCC(C(=O)NCc2cccs2)C1 (stereo not given) the results were Shiga toxin inh inactive, Pf growth 96h inactive and Cycloheximide cs inactive.
`Cc1cc(NC(=O)c2sc(Nc3ccc(F)cc3)nc2N)no1` gave Shiga toxin inh inactive, Pf growth 48h inactive, Pf growth 96h inactive, Lassa entry inh inactive, Marburg entry inh inactive and Cycloheximide cs 28.
`Cc1nn(-c2ccccc2)c(C)c1/C=N/Nc1nc2ccccc2[nH]1` gave Shiga toxin inh 149, Pf growth 48h 0.59µM, Pf growth 96h inconclusive, Lassa entry inh inconclusive, Marburg entry inh 13µM and Cycloheximide cs 82.
O=C(CN1CC(c2ccccc2)CC1=O)OCc1ccccc1F (stereo not given) was read as Shiga toxin inh 97, Pf growth 48h inactive, Lassa entry inh inactive, Marburg entry inh inconclusive and Cycloheximide cs 44.
Screening Cc1noc(NS(=O)(=O)c2ccc(N/C=C/C(=O)c3ccncc3)cc2)c1C returned Shiga toxin inh inactive, Pf growth 48h inactive, Lassa entry inh inactive, Marburg entry inh inactive and Cycloheximide cs inactive.
For COc1ccc(/C=N/c2oc(-c3ccccc3)cc2C#N)cc1OC the results were Shiga toxin inh 62, Pf growth 48h inactive, Pf growth 96h inactive, Lassa entry inh inactive, Marburg entry inh inconclusive and Cycloheximide cs 23.
For CCS(=O)(=O)N1CCN(c2ccc(C(=O)NC34CC5CC(CC(C5)C3)C4)cc2[N+](=O)[O-])CC1 the results were Shiga toxin inh inactive, Pf growth 48h 5.9µM, Pf growth 96h 5.9µM, Lassa entry inh inactive, Marburg entry inh inactive and Cycloheximide cs inactive.
Screening CC(=O)c1ccc(NC(=O)Cc2cccs2)cc1 returned Pf growth 48h inactive, Pf growth 96h inactive, Lassa entry inh inactive, Marburg entry inh inconclusive and Cycloheximide cs 27.6.
COc1ccc(CNC(=O)c2cccnc2Sc2ccc(Cl)cc2)cc1 was read as Shiga toxin inh inactive, Pf growth 48h inactive, Pf growth 96h inactive, Lassa entry inh inconclusive, Marburg entry inh inactive and Cycloheximide cs inactive.
Screening O=C(CN1CCN(Cc2ccc(F)cc2)CC1)Nc1ccccc1F returned Shiga toxin inh inactive, Pf growth 48h inactive, Pf growth 96h inactive and Cycloheximide cs inactive.
CCOc1ccc(N2C(=O)NC(=O)/C(=C\c3ccc(N4CCCCC4)o3)C2=O)cc1 was read as Shiga toxin inh inactive, Pf growth 48h inconclusive, Pf growth 96h 13µM, Lassa entry inh inactive, Marburg entry inh inconclusive and Cycloheximide cs inactive.
`CCOc1cc(/C=C(\CC(=O)O)c2nc3ccccc3s2)ccc1OCC(=O)Nc1cccc(C(F)(F)F)c1` gave Lassa entry inh inactive and Marburg entry inh inactive.
`CCOC(=O)c1ccc(NC2OC(=O)c3ccccc32)cc1` (stereo not given) gave Shiga toxin inh inactive, Pf growth 48h inactive, Lassa entry inh inactive, Marburg entry inh inactive and Cycloheximide cs 14.5.
For CC(C)CCNC(=O)C(c1ccco1)N(Cc1ccccc1)C(=O)c1snc(C(N)=O)c1N (stereo not given) the results were Shiga toxin inh inactive, Pf growth 48h inconclusive, Lassa entry inh inactive, Marburg entry inh inactive and Cycloheximide cs inactive.
Cc1c(Cl)cccc1NC(=O)c1cnc2sc(N3CCCC3)nn2c1=O was read as Lassa entry inh inactive.
`Cc1ccnc(N/C=C(\C#N)c2nc(-c3cccc(Br)c3)cs2)c1` gave Shiga toxin inh inactive, Pf growth 48h 12µM, Pf growth 96h 2.9µM, Lassa entry inh inconclusive, Marburg entry inh inconclusive and Cycloheximide cs 15.
`CCO[C@@H]1OC(C(=O)N2CCN(Cc3ccc4c(c3)OCO4)CC2)=C[C@H](C2CCCCC2)[C@H]1CCCO` gave Shiga toxin inh inactive, Pf growth 48h inconclusive, Pf growth 96h 0.93µM and Cycloheximide cs inactive.
`Clc1cccc(-n2ncc3c(NCCCn4ccnc4)ncnc32)c1` gave Lassa entry inh inactive.
For Cc1c(C(=O)O)oc2ccc(S(=O)(=O)NCc3ccc4c(c3)OCO4)cc12 the results were Shiga toxin inh inactive, Pf growth 48h inactive, Pf growth 96h 5.9µM, Lassa entry inh inactive, Marburg entry inh inactive and Cycloheximide cs inactive.
Screening COc1cccc(C2C(C#N)=C(N)Oc3cc(C)n(Cc4ccccn4)c(=O)c32)c1OC (stereo not given) returned Shiga toxin inh inactive, Pf growth 48h inactive, Pf growth 96h inactive, Lassa entry inh inactive, Marburg entry inh inactive and Cycloheximide cs inactive.
For NC(=O)CC(NC(=O)c1ccc(Br)cc1)c1ccc(N2CCC(Br)CC2)c([N+](=O)[O-])c1 (stereo not given) the results were Shiga toxin inh inactive, Pf growth 48h inactive, Pf growth 96h inactive and Cycloheximide cs inactive.
`O=C(Nc1ccc2nc3n(c(=O)c2c1)CCCCC3)c1cc([N+](=O)[O-])ccc1F` gave Shiga toxin inh 32, Pf growth 48h inactive, Pf growth 96h inconclusive and Cycloheximide cs 37.
For Brc1ccc(CSc2nnc3ccccn23)cc1 the results were Shiga toxin inh 50, Pf growth 48h inactive, Pf growth 96h inactive and Cycloheximide cs 26.
For COc1ccc(OC)c(C(=O)CSc2nnnn2C)c1 the results were Shiga toxin inh inactive, Pf growth 48h inactive, Pf growth 96h inactive, Lassa entry inh inactive, Marburg entry inh inactive and Cycloheximide cs inactive.
Screening CC(Cn1cnc2ccccc21)C(=O)O (stereo not given) returned Shiga toxin inh inactive, Pf growth 48h inactive, Pf growth 96h inactive, Lassa entry inh inconclusive, Marburg entry inh inactive and Cycloheximide cs inactive.
For COc1ccc(NC(=O)c2sc(NC(=O)C3CC3)nc2C)cc1 the results were Shiga toxin inh inactive, Pf growth 48h inactive, Pf growth 96h inactive and Cycloheximide cs inactive.
For CC(C)C[C@H](N)c1nnc(SCc2ccc(Cl)cc2Cl)o1 the results were Lassa entry inh inactive and Marburg entry inh inconclusive.

Screens as filed in PubChem.
